# Laboratory results taken from PubChem BioAssay AID1030 (National Center for Advancing Translational Sciences (NCATS), 2008).
# About 16,000 (7.3%) of roughly 220,000 compounds were called active. Not shown: some 25% with an inconclusive outcome. The sample holds actives, similar compounds and a random draw of the others, so the mix is not that of the screen. Unmarked numbers belong to inactive results. Calls follow the shape of the dose curve; as a rule, active = well fitted inhibition curve with a large enough effect (not every such curve was filed as active); inconclusive = small, poorly fitted or top-dose-only effect, or another doubt; inactive = no such curve, though single readings can be large or run the other way.
# Biological target: Aldehyde dehydrogenase 1A1 (Homo sapiens) (UniProt P00352)
# Sequence (P00352 whole entry, looked up): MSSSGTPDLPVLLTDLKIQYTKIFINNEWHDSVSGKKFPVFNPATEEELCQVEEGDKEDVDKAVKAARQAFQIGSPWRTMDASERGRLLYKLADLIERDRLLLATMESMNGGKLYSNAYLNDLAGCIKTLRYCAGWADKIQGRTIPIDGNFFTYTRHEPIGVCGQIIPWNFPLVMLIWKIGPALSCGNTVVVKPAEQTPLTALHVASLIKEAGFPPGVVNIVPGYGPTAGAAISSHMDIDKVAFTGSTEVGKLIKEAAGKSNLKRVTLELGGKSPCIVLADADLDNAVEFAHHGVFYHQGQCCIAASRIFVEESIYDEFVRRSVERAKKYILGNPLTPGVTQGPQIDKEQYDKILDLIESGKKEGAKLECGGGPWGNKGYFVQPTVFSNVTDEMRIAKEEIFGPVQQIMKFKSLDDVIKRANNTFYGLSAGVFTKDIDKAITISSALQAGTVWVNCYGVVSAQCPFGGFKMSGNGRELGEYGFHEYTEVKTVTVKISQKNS
# Assay: qHTS Assay for Inhibitors of Aldehyde Dehydrogenase 1 (ALDH1A1);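 as to activity, negative = inhibition: plate controls were no enzyme wells and a reference inhibitor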
# Conditions: Purified ALDH1A1, NADH fluorescence, propionaldehyde substrate; series mostly up to 75.3 µM; activity, negative = inhibition: at the top concentration
# Potency is read from the fitted curve at half-maximal effect.
Structure (SMILES),Potency,"activity, negative = inhibition"
CC(C)(C)C1CCC(C(=O)Nc2cccnc2)CC1 (stereo not given),–,-3.75%
Cc1cc(O)c(NC(=O)c2ccc(C)c([N+](=O)[O-])c2)cc1C,–,13.5%
COc1c(C(C)C)oc2cc3oc(=O)ccc3cc12,–,-1.48%
CN(C)c1ccc(-n2cccc2/C=C2/SC(=Nc3ccc(F)cc3)NC2=O)cc1,–,-0.0028%
O=C(Nc1ccc(Br)cn1)c1ccc([N+](=O)[O-])o1,–,-5%
COCC(=O)Nc1ccc(Br)cc1,–,5.23%
CCN(c1ccccc1)S(=O)(=O)c1cccc(C(=O)O)c1,–,13.3%
COc1ccccc1NC(=O)COC(=O)Cc1ccc(S(=O)(=O)N2CCCCC2)s1,–,-5.93%
COc1cc(S(=O)(=O)N2CCOCC2)ccc1NC(=O)COc1ccc(N(C)S(=O)(=O)c2ccc(C)cc2)cc1,–,11.5%
CCOC(=O)c1sc(NC(=O)COc2ncnc3ccccc23)c(C(=O)OCC)c1C,–,-16.3%
COc1cccc(OC)c1C(=O)Nc1ccc(Cc2ccncc2)cc1,inactive,–
COc1ccc(C(=O)Nc2ccccc2C(=O)N/N=C/c2ccc(O)c(OC)c2)cc1,–,3.47%
CC1(C)CC(=O)C(N=Nc2ccc(S(=O)(=O)N3CCCCCC3)cc2)=C(O)C1,2.51 µM (active),–
O=C(CC(=O)N/N=C\c1ccc(F)cc1)NCCc1ccccc1,–,3.28%
Cc1n[nH]c(=S)n1/N=C/c1ccc(Br)o1,–,5.13%
Cc1ccc(CN2CCN(Cc3ccc(OCCO)cc3)CC2CCO)o1 (stereo not given),–,6.25%
CCOc1cc(/C=C2/N=C(c3ccc(C(C)(C)C)cc3)OC2=O)cc(Cl)c1OS(C)(=O)=O,22.4 µM (active),–
CC(=O)c1ccc(OCCN2CCOCC2)cc1,25.1 µM (active),–
Cc1ccc(S(=O)(=O)/N=S(\C)C(C)C)cc1 (stereo not given),–,13.2%
CC(C)N(C(=O)Cn1cc(SCC(=O)N2CCCC2)c2ccccc21)C(C)C,–,4.74%
O=C1c2ccccc2C(=O)N1c1ccccc1S(=O)C(F)(F)F (stereo not given),–,12.6%
Cc1ccc(SC(C)C(=O)NCc2ccc(F)cc2)cc1 (stereo not given),–,10.6%

Structure (SMILES),Potency,"activity, negative = inhibition"
O=[N+]([O-])c1ccccc1NCc1ccccc1Cl,–,-2.06%
CN(CC(=O)Nc1ccc(S(=O)(=O)N2CCCC2)cc1)Cc1ccc(Cl)c(Cl)c1,20 µM (active),–
Cc1cc(C(=O)COC(=O)C2CC2)c(C)n1-c1ccc(F)cc1,–,-3.14%
O=C(N/N=C/c1ccco1)c1ccc(C(=O)N/N=C/c2ccco2)o1,–,-3.13%
COc1ccc(-c2ccc(CNCCCN3CCOCC3)o2)cc1Cl,–,6.17%
C/C(=N\NC(=O)C(N)=O)c1ccc2c(c1)OCCO2,–,12.7%
O=C(CCc1ccccc1)Nc1nn[nH]n1,–,-3.34%
COC(=O)CC1c2ccccc2C(Cc2ccc(OC)cc2)=C(C)N1C(=O)OC (stereo not given),–,-1.14% [at 13.5 µM]
CCOC(=O)c1c(C)[nH]c2c1-c1ccccc1C(=O)C2=O,–,4.42%
COC(=O)C1=C(C(=O)c2ccc(C)cc2)C(c2ccccc2)n2nnnc2N1 (stereo not given),7.08 µM (active),–
O=C(NCc1ccco1)c1sc2cccc(F)c2c1Cl,28.2 µM (active),–
Cc1ccccc1CSc1nnc(-c2ccccc2)c(=O)[nH]1,–,1.62%
O=c1[nH]c(=S)[nH]c2[nH]c(=S)[nH]c12,10 µM (active),–
COc1ccc(OC)c(-n2c(=S)[nH]c3cc(C(=O)N4CCCCC4)ccc3c2=O)c1,–,-1.79%
CCOC(=O)CN/C=C(\C#N)c1ccc(F)cc1,–,-3.19%
O=C(N/N=C/c1ccccn1)c1cccnc1,–,0.679%
Cc1cccc(NC(=O)CSC(N)=O)c1C,7.08 µM (active),–
O=C(COC(=O)c1ccco1)NCc1ccc(Cl)cc1,–,14.6%
O=c1cc(O)nc(SCc2ccccc2Cl)[nH]1,–,1.42%
O=C(O)COc1c(Cl)cc(Cl)c2cccnc12,–,-8.71% [at 13.5 µM]
COc1ccc(C(C)=O)cc1CSc1nc2nc(C)cc(C)n2n1,20 µM (active),–
Cc1c(S(=O)(=O)O)ccc(N=Nc2c(O)c(C(=O)O)cc3ccccc23)c1Cl,3.55 µM (active),–

Structure (SMILES),Potency,"activity, negative = inhibition"
O=c1[nH]n2c(=O)c3c([nH]c2c1N=Nc1ccccc1)CCC3,–,-7.15%
OCCC#Cc1ccc(CN2CCN(Cc3ccsc3)C(CCO)C2)cc1 (stereo not given),–,3.08%
O=C(CCC(=O)OCc1ccc(Cl)cc1)Nc1ccccc1,–,-1.17%
O=C(CSc1cccc[n+]1[O-])c1ccc(Cl)cc1,–,1.65%
Cc1ccc(NS(=O)(=O)c2c(C)[nH]c(=O)[nH]c2=O)cc1C,–,-15%
C[C@@H]1CC[C@]2(O[C@@H](CCO)C[C@H](O)[C@H]2O)O1,–,-4.09%
COc1cccc(Oc2ccc(N)cc2)c1,–,-8.54%
Cc1nn(Cc2ccc(F)cc2)c(C)c1NC(=O)c1cccnc1Cl,–,10.5%
CC(=O)C1=C(C)NC2=C(C(=O)CC(C)(C)C2)C1C (stereo not given),–,7.86%
O=C(/C=C/NNC(=O)c1cccc(Br)c1)c1ccccc1,2.82 µM (active),–
COc1ccccc1CC(=O)Nc1ccc(F)cc1F,–,3.38%
O=C(Oc1ccccc1C(=S)N1CCCCC1)c1cc([N+](=O)[O-])cc([N+](=O)[O-])c1,8.91 µM (active),–
CC(C)Oc1ccc(CCc2nnc(SCC(=O)O)n2-c2ccccc2)cc1,–,-1.79%
COc1ccc(C)cc1-n1nnnc1SCC(=O)c1cc(C)n(Cc2ccco2)c1C,15.8 µM (active),–
O=C(O)/C=C/C(=O)Nc1ccc(F)cc1F,25.1 µM (active),–
CC1CCCC(NC(=O)c2cccc(N3CCCC3=O)c2)C1C (stereo not given),–,-7.12%
CCCCOC(=O)c1[nH]c(C)c(C(=O)OC)c1C,–,-76%
CC(=O)c1cnc(SCC(=O)O)nc1C,–,6.8%
Nc1nnc(SCC(=O)Nc2ccc3nc(SCC(=O)Nc4ccccc4)sc3c2)s1,–,-10.4%
CCCCC/C=C\C/C=C\C/C=C\CCCCC(=O)NCC(=O)O,–,1.71%
CC(=O)C1=C(O)C(=O)N(c2cccnc2)C1c1ccc([N+](=O)[O-])cc1 (stereo not given),20 µM (active),–
